How the values were obtained:
Settings in all cases: concentration: 1 μM, replicates: in singlicate; n = 1
[1] = test system: PLK2
[2] = test system: PLK3
[3] = test system: PLK4
[4] = test system: PRKCD
[5] = test system: PRKCE
[6] = test system: PRKCH
[7] = test system: PRKCI
[8] = test system: PRKCQ
[9] = test system: PRKD1
[10] = test system: PRKD2
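Further: KINOMEscan kinase panel screen.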

COc1cccc(C(=O)Nc2cccc(Oc3ccc4nc(NC(=O)C5CC5)cn4n3)c2)c1
%Inh [1]: 0% | %Inh [2]: 14% | %Inh [3]: 5% | %Inh [4]: 25% | %Inh [5]: 0% | %Inh [6]: 0% | %Inh [7]: 40% | %Inh [8]: 0% | %Inh [9]: 0% | %Inh [10]: 44%

COCCOCCOc1cc2ncc3c4ccc(C#N)cc4[nH]c3c2cc1OC
%Inh [1]: 0% | %Inh [2]: 0% | %Inh [3]: 13% | %Inh [4]: 0% | %Inh [5]: 11% | %Inh [6]: 0% | %Inh [7]: 33% | %Inh [8]: 35% | %Inh [9]: 0% | %Inh [10]: 0%

c1ccc(-c2cnc3nccnn23)cc1 [AH20685]
%Inh [1]: 0% | %Inh [2]: 0% | %Inh [3]: 0% | %Inh [4]: 0% | %Inh [5]: 0% | %Inh [6]: 4% | %Inh [7]: 3% | %Inh [8]: 0% | %Inh [9]: 0% | %Inh [10]: 0%

CN1CCN(CCCNc2nccc(-c3c(-c4ccc(F)cc4)nn4cc(C(F)(F)F)ccc34)n2)CC1 [GW621581]
%Inh [1]: 0% | %Inh [2]: 0% | %Inh [3]: 12% | %Inh [4]: 7% | %Inh [5]: 0% | %Inh [6]: 20% | %Inh [7]: 19% | %Inh [8]: 7% | %Inh [9]: 47% | %Inh [10]: 34%

COc1cc(Nc2nccc(-c3c(-c4cccc(NC(=O)c5c(F)cccc5F)c4)nn4ccccc34)n2)cc(OC)c1OC [GSK323521]
%Inh [1]: 0% | %Inh [2]: 0% | %Inh [3]: 6% | %Inh [4]: 31% | %Inh [5]: 17% | %Inh [6]: 22% | %Inh [7]: 27% | %Inh [8]: 15% | %Inh [9]: 8% | %Inh [10]: 7%

CC(C)(C)c1ccc2nccc(Nc3cccc(O)c3)c2c1 [GW856795]
%Inh [1]: 0% | %Inh [2]: 0% | %Inh [3]: 7% | %Inh [4]: 0% | %Inh [5]: 22% | %Inh [6]: 0% | %Inh [7]: 0% | %Inh [8]: 0% | %Inh [9]: 9% | %Inh [10]: 6%

COc1cc(Nc2nccc(-c3c(-c4cccc(NC(=O)c5c(F)cccc5F)c4)nn4ncccc34)n2)cc(OC)c1OC [GSK327238]
%Inh [1]: 68% | %Inh [2]: 92.7% | %Inh [3]: 44% | %Inh [4]: 79% | %Inh [5]: 14% | %Inh [6]: 67% | %Inh [7]: 9% | %Inh [8]: 90.2% | %Inh [9]: 6% | %Inh [10]: 14%

Cn1cc(-c2[nH]c3cc(NC(=O)[C@H](N)C4CCCCC4)cc4c3c2C=NNC4=O)cn1
%Inh [1]: 68% | %Inh [2]: 36% | %Inh [3]: 99.9% | %Inh [4]: 45% | %Inh [5]: 79% | %Inh [6]: 53% | %Inh [7]: 59% | %Inh [8]: 78% | %Inh [9]: 0% | %Inh [10]: 0%

CN1CCN(Cc2cccc(-c3ccc4c(Nc5ccc(Oc6ccccc6)cc5)ccnc4c3)c2)CC1 [GW578342]
%Inh [1]: 0% | %Inh [2]: 1% | %Inh [3]: 0% | %Inh [4]: 15% | %Inh [5]: 6% | %Inh [6]: 2% | %Inh [7]: 19% | %Inh [8]: 3% | %Inh [9]: 0% | %Inh [10]: 18%

Cc1ccc(F)c(C(=O)Nc2cccc(-c3nn4ccccc4c3-c3ccnc(Nc4cccc(F)c4)n3)c2)c1F [GSK361061]
%Inh [1]: 3% | %Inh [2]: 9% | %Inh [3]: 10% | %Inh [4]: 25% | %Inh [5]: 2% | %Inh [6]: 25% | %Inh [7]: 0% | %Inh [8]: 27% | %Inh [9]: 14% | %Inh [10]: 12%

Source: paper PMC5540273 (PLoS ONE, 2017)
